Several values for one entry are separate records, joined by “and”; a condition that tells them apart may be missing. Identical values can stand only once. Inconclusive results are not listed. Activity calls are given as the source filed them. Unless noted, the rule behind the calls is not given here.
How the values were obtained:
[1] = tested on: Aerobactin synthetase IucA (Klebsiella pneumoniae, hypervirulent); assay: biochemical IucA inhibition screen of LOPAC library by absorbance (AID 1346212); conditions: IucA enzyme assay, absorbance (OD) readout; stronger effect = lower value;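 tested at 8 µM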;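 note: 100% = no compound wells and 0% = no enzyme wells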
[2] = compounds altering circadian rhythm period length – cell-based, LOPAC library, luminescence reporter (AID 2774); conditions: circadian reporter cells, at 7 µM, actives lie on both sides;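 note: values are relative to mean of DMSO wells on each plate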
[3] = tested on: Hepatitis C virus NS3 helicase; assay: blockers of NS3h binding to ssDNA – biochemical, fluorescence polarization, LOPAC1280 library, primary screen (AID 687035; in the data active = inhibition above about 37%); conditions: Purified HCV NS3 helicase, Cy5-dT15 ssDNA binding fluorescence polarization; stronger effect = higher value; concentration not given here
[4] = compounds altering Cy5-DNA-NS3h complex signal – biochemical, LOPAC1280, artefact control for HCV NS3 helicase inhibitor project (AID 687037); conditions: Cy5-DNA-NS3h complex fluorescence interference counterscreen
[5] = viability loss with induced miR-34 in A549 – imaging, A549 dox-inducible miR-34, nuclei and caspase counts, primary screen (AID 1347080;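 active = compounds whose cell count with miR-34 switched on is under 0.7 times the count with it off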); conditions: A549 miR-34 inducible, Hoechst nuclei count, 48 h
[6] = blockers of cellular phospholipid synthesis – cell-based, LOPAC library, screen 4, primary screen (AID 1347384); conditions: animal cells, phospholipid biosynthesis inhibition screen; at 10 µM
[7] = galactose survival enhancers in mitochondrial complex I cybrids – cell-based, galactose medium, ATP luminescence, primary screen (AID 1645843;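 active = z-score of at least 1.8 in each of two replicates, scored against plate mean and spread of sample wells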;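 note: positive z means more ATP and so rescue of galactose-driven cybrid death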); conditions: complex I mutant cybrid cells, 72 h, stronger effect = higher value
[8] = compounds altering viability of human ES cells (AID 493140); conditions: human embryonic stem cell survival screen; stronger effect = higher value;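 note: cells exposed to compounds for four days before counting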
[9] = chitosan synthesis blockers in C. neoformans – flow cytometry, Cibacron Brilliant Red staining (AID 1347148); conditions: Cryptococcus neoformans chitosan, stronger effect = lower value; at 10 µM unless noted;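 note: compound exposure lasted three days at 37 degrees C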
[10] = viability loss in pontine glioma line – cell-based, SU-DIPG-XVII, MIPE5.0, CellTiter-Glo, qHTS, dose response (AID 1347060; cut-off not given, nearly all actives have AC50 up to about 26 µM;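 note: cells exposed to compound for 48 hours before viability readout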); conditions: CellTiter-Glo ATP luminescence
[11] = viability loss in pontine glioma line – cell-based, SU-DIPG-XIII, MIPE4.0, CellTiter-Glo, qHTS, dose response (AID 1347061; cut-off not given, nearly all actives have AC50 up to about 37 µM;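 note: cells exposed to compound for 48 hours before readout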); conditions: CellTiter-Glo ATP luminescence
[12] = viability loss in pontine glioma line – cell-based, SU-DIPG-IV, MIPE4.0, CellTiter-Glo, qHTS, dose response (AID 1347063; cut-off not given, nearly all actives have AC50 up to about 30 µM;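 note: compound exposure lasted 48 hours before the viability readout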); conditions: CellTiter-Glo ATP luminescence
[13] = viability loss in pontine glioma line – cell-based, SU-DIPG-XXV, MIPE5.0, CellTiter-Glo, qHTS, dose response (AID 1347065; cut-off not given, nearly all actives have AC50 up to about 26 µM;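 note: cells exposed to compound for 48 hours before ATP readout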); conditions: CellTiter-Glo ATP luminescence
[14] = growth inhibition of DIPG cells – cell-based, MIPE4.0 library, CellTiter-Glo luminescence, qHTS (AID 1347066; cut-off not given, nearly all actives have AC50 up to about 30 µM;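 note: cells exposed to compound for 48 hours before readout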); conditions: SU-DIPG-VI viability, CellTiter-Glo ATP luminescence
[15] = JHH-DIPG-1 glioma cell viability, MIPE5.0 library, CellTiter-Glo luminescence, qHTS (AID 1347067; cut-off not given, nearly all actives have AC50 up to about 26 µM;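 note: cells exposed to compound for 48 hours before readout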); conditions: JHH-DIPG-1 glioma viability, CellTiter-Glo ATP luminescence
[16] = measured here: relative caspase fold change +Dox/-Dox
[17] = measured here: total cells with miR-34 induction, stronger effect = lower value
[18] = measured here: total cells without miR-34 induction

SMILES: Nc1ncnc2c1nc(Sc1ccc(Cl)cc1)n2C1OC2COP(=O)(O)O[C@@H]2[C@@H]1O (some centres not stated)
- remaining activity [1]: 108% (inactive)

SMILES: COc1ccccc1CNCCCCCCNCCCCCCCCNCCCCCCNCc1ccccc1OC
- remaining activity [1]: 91.3% (inactive)

SMILES: N#Cc1cc2nc(O)c(O)nc2cc1[N+](=O)[O-]
- remaining activity [1]: 86.8% (inactive)

SMILES: CCCn1c(=O)c2[nH]c(-c3ccc(S(=O)(=O)O)cc3)nc2n(CCC)c1=O
- remaining activity [1]: 111% (inactive)

SMILES: CC1=C(C(=O)O)N2C(=O)[C@@H](NC(=O)[C@H](N)C3=CCC=CC3)[C@H]2SC1
- remaining activity [1]: 113% (inactive)

SMILES: CCCCN1CCC(COC(=O)c2cc(Cl)c(N)c3c2OCCO3)CC1
- remaining activity [1]: 109% (inactive)

SMILES: COC(=O)[C@@H]1[C@H]2C[C@H]3c4[nH]c5ccccc5c4CCN3C[C@@H]2CC[C@@H]1O
- remaining activity [1]: 124% (inactive)

SMILES: NC[C@@H]1O[C@H](C23CC4CC(CC(C4)C2)C3)Cc2c1ccc(O)c2O
- remaining activity [1]: 111% (inactive)

SMILES: CN1CCC(=C2c3ccccc3C=Cc3ccccc32)CC1
- remaining activity [1]: 123% (inactive)

SMILES: NC/C=C\C(=O)O
- remaining activity [1]: 124% (inactive)

SMILES: Cc1ccc(S(=O)(=O)N[C@@H](Cc2ccccc2)C(=O)CCl)cc1
- remaining activity [1]: 107% (inactive)

SMILES: O=c1[nH]c2ccccc2c2ccccc12
- remaining activity [1]: 97.7% (inactive)

SMILES: CCN(c1nc(N)c(C(=O)N=C(N)N)nc1Cl)C(C)C
- remaining activity [1]: 109% (inactive)

SMILES: CN1C2CCC1CC(NC(=O)c1nn(C)c3ccccc13)C2 (configuration not stated)
- remaining activity [1]: 107% (inactive)

SMILES: CC1=C(C)C(=O)C(CCCCC#CCCCC#CCO)=C(C)C1=O
- remaining activity [1]: 118% (inactive)

SMILES: CC(N)=NCc1cccc(CN)c1
- remaining activity [1]: 103% (inactive)

SMILES: NC(=O)C1=CN(C2OC(COP(=O)(O)OP(=O)(O)OC[C@H]3O[C@@H](n4cnc5c(N)ncnc54)C(OP(=O)(O)O)[C@H]3O)C(O)C2O)C=CC1 (some centres not stated)
- remaining activity [1]: 112% (inactive)

SMILES: Cc1ccc2c(c1)C(N1CCN(C)CC1)=Nc1cccnc1N2
- remaining activity [1]: 126% (inactive)

SMILES: N=C1Sc2ccccc2C2=NCCCN12
- remaining activity [1]: 118% (inactive)

SMILES: CC(=O)[C@@]1(O)CC[C@H]2[C@@H]3CCC4=CC(=O)CC[C@]4(C)[C@H]3CC[C@@]21C
- remaining activity [1]: 106% (inactive)

SMILES: CO/N=C(\C(=O)N[C@@H]1C(=O)N2C(C(=O)O)=C(COC(C)=O)CS[C@H]12)c1csc(N)n1 (stereo in doubt)
- remaining activity [1]: 123% (inactive)

SMILES: CCCCCCCCc1ccc(-c2ccc(C(=O)O)cc2)cc1
- remaining activity [1]: 124% (inactive)

SMILES: OC[C@H]1NC[C@H](O)[C@@H](O)[C@@H]1O
- remaining activity [1]: 100% (inactive)

SMILES: O=C1O/C(=C/Br)CCC1c1cccc2ccccc12 (configuration not stated)
- remaining activity [1]: 112% (inactive)

SMILES: O=c1c2ccccc2[nH]c(=S)n1CCN1CCC(=C(c2ccc(F)cc2)c2ccc(F)cc2)CC1
- remaining activity [1]: 119% (inactive)

SMILES: CCCCCCCCCCCCCCCC(=O)NCCO
- remaining activity [1]: 118% (inactive)

SMILES: CSc1ccc(C(=O)c2[nH]c(=O)[nH]c2C)cc1
- remaining activity [1]: 118% (inactive)

SMILES: OC[C@H]1O[C@@H](n2cnc3c(Nc4ccccc4)ncnc32)[C@H](O)[C@@H]1O
- remaining activity [1]: 89.3% (inactive)

SMILES: c1cc(CN2CCCCC2)cc(OCCCNc2nc3ccccc3s2)c1
- remaining activity [1]: 101% (inactive)

SMILES: Cc1ccc([N+](=O)[O-])cc1S(=O)(=O)N(C)C
- remaining activity [1]: 108% (inactive)

SMILES: CN(C)CC/C=C1\c2ccccc2COc2ccccc21
- remaining activity [1]: 121% (inactive)

SMILES: NC(=O)OCC(COC(N)=O)c1ccccc1
- remaining activity [1]: 100% (inactive)

SMILES: COC1(C2=NCCN2)COc2ccccc2O1 (configuration not stated)
- remaining activity [1]: 105% (inactive)

SMILES: Nc1nc2ccc(Cl)cc2c2nc(-c3ccco3)nn12
- remaining activity [1]: 104% (inactive)

SMILES: CC(C)NC[C@H](O)c1ccc(O)c(O)c1
- remaining activity [1]: 108% (inactive) and 104% (inactive)

SMILES: COc1cc(OC)c(/C=C2/C(=O)Nc3ccccc32)c(OC)c1
- remaining activity [1]: 99.3% (inactive)

SMILES: c1ccc2c(N3CCNCC3)cccc2c1
- period change [2]: 0.19 h (inactive)
- inhibition [3]: -1% (inactive)
- fluorescence ratio (interference) [4]: 1 (inactive)
- remaining activity [1]: 77.2% (inactive)
- fold change ([5]; stronger effect = lower value): 0.966 (inactive)
- fold change [5, 16]: 1.06
- cell count [5, 17]: 8750
- cell count [5, 18]: 9060
- outcome [6]: inactive
- z-score [7]: -0.255 (inactive)

SMILES: N#CC(C#N)=Cc1ccc([N+](=O)[O-])c(O)c1
- period change [2]: -0.02 h (inactive)
- survival [8]: 124 (inactive)
- remaining activity [1]: 80.4% (inactive)
- fold change ([5]; stronger effect = lower value): 0.901 (inactive) and 1.08 (inactive)
- fold change [5, 16]: 1.46 and 1.27
- cell count [5, 17]: 4360 and 6240
- cell count [5, 18]: 4840 and 5770
- fold fluorescence [9]: 5.5 [at 232.4 µM] (inactive)

SMILES: NC1CCc2cc(O)c(O)cc2C1 (configuration not stated)
- period change [2]: 0.115 h (inactive)
- inhibition [3]: -1% (inactive)
- fluorescence ratio (interference) [4]: 1 (inactive)
- remaining activity [1]: 106% (inactive)
- fold change ([5]; stronger effect = lower value): 0.979 (inactive) and 0.806 (inactive)
- fold change [5, 16]: 1.51 and 1.21
- cell count [5, 17]: 9700 and 3720
- cell count [5, 18]: 9900 and 4610
- outcome [6]: inactive
- z-score [7]: -0.895 (inactive)

SMILES: Cc1cn([C@H]2C=C[C@@H](CO)O2)c(=O)[nH]c1=O
- remaining activity [1]: 106% (inactive)

SMILES: NC(N)=Nc1ccc2[nH]c3c(c2c1)C[C@@]1(O)[C@H]2Cc4ccc(O)c5c4[C@@]1(CCN2CC1CC1)[C@H]3O5
- period change [2]: -0.11 h (inactive)
- inhibition [3]: -6% (inactive)
- fluorescence ratio (interference) [4]: 0.9 (inactive)
- remaining activity [1]: 86.3% (inactive)
- fold change ([5]; stronger effect = lower value): 1.08 (inactive)
- fold change [5, 16]: 0.809
- cell count [5, 17]: 9750
- cell count [5, 18]: 9000
- outcome [6]: inactive
- z-score [7]: -0.92 (inactive)

SMILES: COC[C@H]1OC(=O)c2coc3c2[C@@]1(C)C1=C(C3=O)C2CCC(=O)[C@@]2(C)C[C@H]1OC(C)=O (some centres not stated)
- period change [2]: -0.52 h (inactive)
- survival [8]: 37.8 (inactive)
- inhibition [3]: -1% (inactive)
- fluorescence ratio (interference) [4]: 1 (inactive)
- remaining activity [1]: 109% (inactive)
- AC50 [10]: 5.25 µM (active)
- AC50 [11]: 23.5 µM (active)
- AC50 [12]: 3.72 µM (active)
- AC50 [13]: 2.63 µM (active)
- AC50 [14]: 18.7 µM (active)
- AC50 [15]: 4.17 µM (active)
- fold change ([5]; stronger effect = lower value): 1.01 (inactive)
- fold change [5, 16]: 1.88
- cell count [5, 17]: 3350
- cell count [5, 18]: 3320
- outcome [6]: inactive
- z-score [7]: 0.165 (inactive)

SMILES: CN1CCc2cc(O)cc3c2[C@H]1Cc1ccc(O)c(O)c1-3
- period change [2]: 0.03 h (inactive)
- inhibition [3]: -2% (inactive)
- fluorescence ratio (interference) [4]: 1 (inactive)
- remaining activity [1]: 101% (inactive)
- fold change ([5]; stronger effect = lower value): 1.01 (inactive)
- fold change [5, 16]: 1.15
- cell count [5, 17]: 9530
- cell count [5, 18]: 9390
- outcome [6]: inactive
- z-score [7]: -1.03 (inactive)

From PubChem BioAssay
